These results are taken from PubChem BioAssay AID588511 (Johns Hopkins Ion Channel Center, 2011).

Each structure is given as a SMILES string. In all, about 310,000 compounds went through this assay and about 3,600 (1.2%) were called active.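 How the source made its calls: active means ratio plate-corrected score three or more library SD toward inhibition, starting fluorescence score within five deviations; inactive means the rest.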 What follows is part of a selection rich in actives, with near analogues and random picks from the rest.

For this experiment, the target named is Anoctamin-1 (Mus musculus) (UniProt Q8BHY3). Description: TMEM16A chloride channel inhibitors, primary screen, cell-based, HTS (AID 588511).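 On normalized B-score (activity score, 25-100; higher = stronger inhibition): score derived from kinetic fluorescence span divided by baseline fluorescence per well.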 As to conditions: HEK293 TMEM16A/YFP iodide influx fluorescence, ionomycin; at 10 µM.
Sequence of Anoctamin-1 (Mus musculus) (Q8BHY3 whole entry, looked up): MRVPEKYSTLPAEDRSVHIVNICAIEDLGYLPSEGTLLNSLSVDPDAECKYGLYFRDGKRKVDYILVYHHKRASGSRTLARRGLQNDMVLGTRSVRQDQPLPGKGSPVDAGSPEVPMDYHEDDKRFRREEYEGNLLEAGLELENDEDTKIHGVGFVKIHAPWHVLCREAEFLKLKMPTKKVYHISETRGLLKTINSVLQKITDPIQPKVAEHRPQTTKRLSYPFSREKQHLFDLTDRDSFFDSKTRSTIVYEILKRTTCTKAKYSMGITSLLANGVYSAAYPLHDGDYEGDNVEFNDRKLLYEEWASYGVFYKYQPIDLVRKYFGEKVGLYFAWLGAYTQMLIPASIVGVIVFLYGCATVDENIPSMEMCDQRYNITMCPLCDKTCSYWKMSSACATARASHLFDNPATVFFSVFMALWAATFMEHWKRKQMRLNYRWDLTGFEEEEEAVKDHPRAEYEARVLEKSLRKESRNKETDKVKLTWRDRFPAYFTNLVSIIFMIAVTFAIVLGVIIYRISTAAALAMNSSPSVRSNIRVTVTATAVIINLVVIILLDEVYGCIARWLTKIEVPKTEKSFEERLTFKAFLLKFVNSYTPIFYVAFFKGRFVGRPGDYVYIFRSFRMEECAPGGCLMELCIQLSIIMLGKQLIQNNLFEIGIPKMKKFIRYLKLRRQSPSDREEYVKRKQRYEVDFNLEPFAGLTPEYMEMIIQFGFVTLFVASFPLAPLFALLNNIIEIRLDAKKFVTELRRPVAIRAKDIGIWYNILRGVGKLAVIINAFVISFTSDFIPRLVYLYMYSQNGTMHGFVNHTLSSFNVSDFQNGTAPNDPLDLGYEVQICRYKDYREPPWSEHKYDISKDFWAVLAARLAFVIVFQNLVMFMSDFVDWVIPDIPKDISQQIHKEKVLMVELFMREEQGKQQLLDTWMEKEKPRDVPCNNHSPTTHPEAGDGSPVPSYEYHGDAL
As for `CC(=O)c1c(C)[nH]c(C(=O)COC(=O)c2cccc(S(=O)(=O)N(C)c3ccccc3)c2)c1C`, the normalized B-score (activity score, 25-100; higher = stronger inhibition) is 100 (active).

Consider `COc1ccc(NC(=O)CCS(=O)(=O)c2cc3c(cc2Cl)NC(=O)CO3)cc1OC`, for which the normalized B-score (activity score, 25-100; higher = stronger inhibition) result is “inactive”.

Turning to `CN(CC(=O)Nc1cccc(F)c1)CC(=O)Nc1cccc([N+](=O)[O-])c1`, the normalized B-score (activity score, 25-100; higher = stronger inhibition) entry was “inactive”.

Regarding `CCCc1nc(SCC(=O)N2CCCC2)c2c(=O)n(C)c(=O)n(C)c2n1`, the normalized B-score (activity score, 25-100; higher = stronger inhibition) result is “inactive”.

Consider `N#CC1=C(SCc2ccccc2)NC(=O)C(C#N)C12CCCC2` (stereo unspecified), for which the normalized B-score (activity score, 25-100; higher = stronger inhibition) is 25 (active).

With `CC1Cc2ccccc2N1C(=O)CSc1nnc(C2CC2)n1C` (stereo unspecified), the normalized B-score (activity score, 25-100; higher = stronger inhibition) entry is “inactive”.

On to `S=C(NCCCc1ccccc1)Nc1ccc(Br)cc1`, for which the normalized B-score (activity score, 25-100; higher = stronger inhibition) was 100 (active).

As for `CCc1ccccc1NC(=O)CSc1nnc(CCNC(=O)OC(C)(C)C)o1`, the normalized B-score (activity score, 25-100; higher = stronger inhibition) result was “inactive”.

`CN(C)c1cc(-c2ccc(F)cc2)oc(=O)c1Cl`: the normalized B-score (activity score, 25-100; higher = stronger inhibition) result was “inactive”.

Turning to `Fc1ccccc1COc1cccc2cccnc12`, the normalized B-score (activity score, 25-100; higher = stronger inhibition) result was “inactive”.

In the case of `CS(=O)(=O)c1ccccc1C(=O)Nc1ccc2sccc2c1`, the normalized B-score (activity score, 25-100; higher = stronger inhibition) result is “inactive”.

Take `COc1cccc(OC)c1C(=O)Nc1sc2c(c1C(N)=O)CCCC2`: the normalized B-score (activity score, 25-100; higher = stronger inhibition) entry is “inactive”.

Take `COc1ccc(N(C)S(=O)(=O)c2ccc3c(c2)CC(C)N3C(=O)C2CC2)c(OC)c1` (stereo unspecified): the normalized B-score (activity score, 25-100; higher = stronger inhibition) entry is “inactive”.

For the compound `NC(=O)C1=C[C@@H](c2ccc3c(c2)OCO3)C[C@@H](OCCCCO)O1`, the normalized B-score (activity score, 25-100; higher = stronger inhibition) entry is “inactive”.

For `CN1CCC(=O)N([C@H](CO)Cc2ccccc2)CC1`, the normalized B-score (activity score, 25-100; higher = stronger inhibition) result was “inactive”.

Consider `Cc1nn(CC(=O)Nc2ccc(F)cc2)c(=O)c2ccccc12`, for which the normalized B-score (activity score, 25-100; higher = stronger inhibition) entry is “inactive”.

Take `Cc1ccc(-n2ncc3c(N4CCN(c5ccc(F)cc5)CC4)ncnc32)c(C)c1`: the normalized B-score (activity score, 25-100; higher = stronger inhibition) is 100 (active).

On to `Cc1ccc(C)n1-c1ccncc1`, for which the normalized B-score (activity score, 25-100; higher = stronger inhibition) result is “inactive”.

Turning to `O=C(Nc1ccc(C(=O)NCc2ccccc2Cl)cc1)C1=CSCCO1`, the normalized B-score (activity score, 25-100; higher = stronger inhibition) result is “inactive”.

Turning to `COc1ccc(Cc2nnc(SCC(=O)c3cccc([N+](=O)[O-])c3)n2C)cc1`, the normalized B-score (activity score, 25-100; higher = stronger inhibition) result was “inactive”.

With `CN1C(CC(=O)Nc2ccc(Br)cc2)c2ccccc2CC1(C)C` (stereo unspecified), the normalized B-score (activity score, 25-100; higher = stronger inhibition) result is “inactive”.

With `COc1ccc(C(=O)N2CCCCC2C(=O)Nc2ccc(-n3nc(C)cc3C)cc2)o1` (stereo unspecified), the normalized B-score (activity score, 25-100; higher = stronger inhibition) entry is “inactive”.

For the compound `COc1ccc(C2C(C(C)=O)=C(O)C(=O)N2c2nccs2)cc1` (stereo unspecified), the normalized B-score (activity score, 25-100; higher = stronger inhibition) result is “inactive”.

In the case of `CCC(=O)c1ccc(OCC(=O)Nc2ccc3nc(C)sc3c2)cc1`, the normalized B-score (activity score, 25-100; higher = stronger inhibition) result was “inactive”.

Take `O=C(Nc1nc2ccccc2s1)c1ccc2c(c1)OCO2`: the normalized B-score (activity score, 25-100; higher = stronger inhibition) result is “inactive”.

In the case of `CCOC(=O)C1CCN(S(=O)(=O)c2c(C)noc2C)CC1`, the normalized B-score (activity score, 25-100; higher = stronger inhibition) result was “inactive”.

Turning to `COC(=O)CCSc1cc([N+](=O)[O-])cc2c1c(C1OCCS1)nn2-c1ccccc1` (stereo unspecified), the normalized B-score (activity score, 25-100; higher = stronger inhibition) entry is “inactive”.

Regarding `Cc1ccc(S(=O)(=O)NC2CCCCCC2)cc1C(N)=O`, the normalized B-score (activity score, 25-100; higher = stronger inhibition) result was “inactive”.

As for `Cc1ccc(CSc2nc(-c3ccccc3)c(C#N)c(=O)[nH]2)cc1`, the normalized B-score (activity score, 25-100; higher = stronger inhibition) is 100 (active).

Take `COC(=O)c1ccc(OC(=O)c2nn(C)cc2Cl)c(OC)c1`: the normalized B-score (activity score, 25-100; higher = stronger inhibition) result is “inactive”.

On to `CCOC(=O)C(Sc1ncc(C#N)c(N)n1)C(C)C` (stereo unspecified), for which the normalized B-score (activity score, 25-100; higher = stronger inhibition) is 100 (active).

In the case of `COC(=O)c1cc(OCC(=O)NC2CCCc3ccccc32)cc(C(=O)OC)c1` (stereo unspecified), the normalized B-score (activity score, 25-100; higher = stronger inhibition) entry is “inactive”.

Consider `O=C(N/N=C1\CCSC1)c1cc(Cl)ccc1O`, for which the normalized B-score (activity score, 25-100; higher = stronger inhibition) entry was “inactive”.

On to `NC(=O)c1c(NC(=O)c2ccccc2)sc2c1CCCC2`, for which the normalized B-score (activity score, 25-100; higher = stronger inhibition) result was “inactive”.

Regarding `Cc1ccc(N2CC(C(=O)Nc3ccc(S(=O)(=O)N4CCCC4)cc3)CC2=O)cc1C` (stereo unspecified), the normalized B-score (activity score, 25-100; higher = stronger inhibition) result is “inactive”.

For `Cc1ccc2c(c1)N(CC(=O)NCCCN1CCCCC1)C(=O)c1cccnc1O2`, the normalized B-score (activity score, 25-100; higher = stronger inhibition) entry was “inactive”.

For the compound `CS(=O)(=O)N1CCN=C1SCc1ccc(F)cc1`, the normalized B-score (activity score, 25-100; higher = stronger inhibition) result was “inactive”.

Regarding `Cc1nc2ccccc2cc1OCc1ccc(F)cc1`, the normalized B-score (activity score, 25-100; higher = stronger inhibition) was 25 (active).

As for `CSc1nnc2c(n1)OC(c1cn(C)c3ccccc13)N(C(C)=O)c1ccccc1-2` (stereo unspecified), the normalized B-score (activity score, 25-100; higher = stronger inhibition) result was “inactive”.

On to `O=C(Cc1ccccn1)c1ccc(O)cc1O`, for which the normalized B-score (activity score, 25-100; higher = stronger inhibition) result was “inactive”.

On to `COc1ccc(CNC(=O)C(=O)N2CCC3(CC2)OCCN3S(=O)(=O)c2ccc(C)cc2)cc1`, for which the normalized B-score (activity score, 25-100; higher = stronger inhibition) entry was “inactive”.

With `CCCCCCCCn1c2c(c(=N)c3c1CCC3)CCCC2`, the normalized B-score (activity score, 25-100; higher = stronger inhibition) is 100 (active).

Turning to `N#Cc1nc(N)nc(N(c2ccccc2)c2ccccc2)n1`, the normalized B-score (activity score, 25-100; higher = stronger inhibition) is 100 (active).

For `Cc1ccsc1C(=O)N[C@@H](C)c1nnc2ccccn12`, the normalized B-score (activity score, 25-100; higher = stronger inhibition) result was “inactive”.

In the case of `CCCCCCCCCCCCN1C(=O)CSC1c1cccnc1` (stereo unspecified), the normalized B-score (activity score, 25-100; higher = stronger inhibition) is 25 (active).

Consider `CC(=O)Nc1ccc(C(=O)OCC(=O)Nc2ccc([N+](=O)[O-])cc2C(F)(F)F)cc1`, for which the normalized B-score (activity score, 25-100; higher = stronger inhibition) result is “inactive”.
